Measurements published in the supplement of paper PMC12350171.
Counter-ions that a name gives are not always drawn. Values without a mark were called inactive.

Key:
Conditions in all cases: 20 µM
[1] = tested on: Haemophilus parainfluenzae; assay: growth AUC normalised to DMSO control (fraction of control); higher = less growth inhibition, active = hit call of the paper
Summary of the method: (§1)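 Three biological replicates were carried out, with OD578 read hourly for 24 h. Before inoculation at a starting OD578 of 0.01, pathogens were passaged anaerobically twice; plates were pre-reduced mGAM containing 20 μM compound and 1% DMSO, sealed with breathable membranes, and the Haemophilus parainfluenzae medium carried added hemin and NAD. Area under each growth curve was calculated by the trapezoidal rule up to the exponential-to-stationary transition and normalised to DMSO controls on the same plate.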

[2] = tested on: Salmonella enterica typhimurium; assay: as above
Summary of the method: as §1

Shigella flexneri = assay: as above
Summary of the method: as §1

Vibrio cholerae = assay: as above
Summary of the method: as §1

[3] = tested on: Yersinia pseudotuberculosis; assay: as above
Summary of the method: as §1

P. vulgatus RND KO = assay: growth AUC normalised to DMSO control (median) (fraction of control); higher = less growth inhibition, active = hit call of the paper
Summary of the method: (§2)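 For normalised area under the curve, growth curves were truncated at entry into stationary phase, integrated by the trapezoidal rule and divided against vehicle wells on the same plate. The curves came from strains passaged twice overnight without oxygen and then grown in mGAM in 96-well plates at a starting OD578 of 0.01. Each well held an approved-drug library compound at 20 μM with 1% DMSO, and OD578 was read hourly for 24 h in an anaerobic incubator. Values are medians of three biological replicates.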

P. vulgatus WT = assay: as above
Summary of the method: as §2

[4] = tested on: S. enterica typhimurium WT; assay: as above
Summary of the method: as §2

[5] = tested on: S. enterica typhimurium tolC KO; assay: as above
Summary of the method: as §2
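Throughout, for growth AUC normalised to DMSO control (median): active when median AUC fell below 0.1.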

Compound	growth AUC normalised to DMSO control [1]	growth AUC normalised to DMSO control [2]	growth AUC normalised to DMSO control (Shigella flexneri)	growth AUC normalised to DMSO control (Vibrio cholerae)	growth AUC normalised to DMSO control [3]	growth AUC normalised to DMSO control (P. vulgatus RND KO)	growth AUC normalised to DMSO control (P. vulgatus WT)	growth AUC normalised to DMSO control [4]	growth AUC normalised to DMSO control [5]
CCC1(c2cccc(O)c2)CCCCN(C)C1 (stereo not drawn) [Meptazinol hydrochloride]	0.961	0.983	0.948	0.974	0.994	0.993	0.982	0.998	1
CC(C)CC(N(C)C)C1(c2ccc(Cl)cc2)CCC1 (stereo not drawn) [Sibutramine hydrochloride]	0.969	1	0.971	0.967	1	1.02	1.02	1	0.999
C[CH2][Hg][S]c1ccccc1C(=O)[O-].[Na+] [Thimerosal]	1.2	0.932 (active)	0.828 (active)	0.935	1	0.0191 (active)	0.341	0.91	0.956
CN1CCC2(C)c3cc(O)ccc3N(C)C12 (single isomer, unassigned; (-)) [(-) Eseroline fumarate salt]	1.02	0.999	1.01	0.995	1.01	0.979	0.999	1.01	0.999
CN(C)[C@@H]1C(=O)C(C(N)=O)=C(O)[C@@]2(O)C(=O)C3=C(O)c4c(O)ccc(Cl)c4[C@@](C)(O)[C@H]3C[C@@H]12 [Chlortetracycline hydrochloride]	0.0445 (active)	0.00172 (active)	0.0163 (active)	0.0321 (active)	0.0311 (active)	0.0183 (active)	0.0152 (active)	0.00367 (active)	0.00506 (active)
Fc1ccc(C(OCCN2CCN(CCCc3ccccc3)CC2)c2ccc(F)cc2)cc1	0.991	1	0.998	0.944	0.995	0.994	0.966	0.999	0.914
CNC(=O)Oc1ccc2c(c1)[C@]1(C)CCN(C)[C@@H]1N2C [Eserine hemisulfate salt]	0.975	1.01	1.02	1.06	0.97	1.07	1.06	0.999	0.993
O=c1[nH]c2ccccc2n1CCCN1CCC(n2c(=O)[nH]c3cc(Cl)ccc32)CC1 [Domperidone]	1.02	1.01	0.985	1.03	1	1	1	1	0.979
C[N+](C)(C)CCCCCCCCCC[N+](C)(C)C [Decamethonium bromide]	1.03	1	1.03	1.07	1	0.997	1.07	1.01	1
CCNCC(O)c1cccc(O)c1 (stereo not drawn) [Etilefrine hydrochloride]	0.987	0.976	0.987	0.995	0.979	0.997	0.995	0.993	1
CCCC[N+]1(C)[C@@H]2C[C@@H](OC(=O)[C@H](CO)c3ccccc3)C[C@H]1[C@@H]1O[C@@H]12 (stereo partly drawn) [N-Butylscopolammonium bromide]	1	1	0.993	1.01	1.02	1	1	1	0.995
COc1ccc(CCN2CCC(Nc3nc4ccccc4n3Cc3ccc(F)cc3)CC2)cc1 [Astemizole]	1.02	1.05	0.997	0.934	1.02	1.01	0.986	1	0.962
CN1C[C@H](CNC(=O)OCc2ccccc2)C[C@@H]2c3cccc4c3c(cn4C)C[C@H]21 [Metergoline]	0.925	0.979	0.973	0.893	0.993	0.886	0.885	0.992	0.895
CCCC(C)(COC(N)=O)COC(=O)NC(C)C (stereo not drawn) [Carisoprodol]	0.843	1	0.977	0.948	1	1	1.02	1	0.979
O=[N+]([O-])O[C@H]1CO[C@H]2[C@@H]1OC[C@H]2O[N+](=O)[O-] [Isosorbide dinitrate]	1.07	1.03	1.02	1.09	1.01	0.94	0.94	0.996	1.01
CN1[C@@H]2CC[C@H]1C[C@@H](OC(=O)C(CO)c1ccccc1)C2 (stereo partly drawn) [Atropine sulfate monohydrate]	1.06	1.01	1.06	1.03	1	1.04	1.07	1.01	0.987
C=CCN1CC[C@]23c4c5ccc(O)c4O[C@H]2C(=O)CC[C@@]3(O)[C@H]1C5 [Naloxone hydrochloride]	1.01	0.981	1.03	1	1.01	1.03	0.997	1.01	1
CCN[C@@H](C)Cc1cccc(C(F)(F)F)c1 [Dexfenfluramine hydrochloride]	1.01	0.995	1.02	1.02	0.995	1	1.02	0.996	1
CNCC(O)c1ccc(O)cc1 (stereo not drawn) [Synephrine]	1.04	1.01	1.05	1.03	1.01	0.984	0.984	1	0.999
CN(C)C(=O)Oc1cc(OC(=O)N(C)C)cc(C(O)CNC(C)(C)C)c1 (stereo not drawn) [Bambuterol hydrochloride]	0.992	1	0.997	1	1.02	1.05	1.02	1.01	1.01
Oc1ccc2c3c1O[C@H]1[C@@H](O)CC[C@@]4(O)[C@@H](C2)N(CC2CCC2)CC[C@]314 [Nalbuphine hydrochloride]	0.982	0.984	0.974	0.984	0.905	0.997	0.966	0.988	0.995
COc1cc([C@@H]2c3cc4c(cc3[C@H](O)[C@H]3COC(=O)[C@H]23)OCO4)cc(OC)c1OC [Podophyllotoxin]	1.04	0.999	0.999	1.02	1.01	1	1.02	0.998	0.996
COc1ccc(C(CN(C)C)C2(O)CCCCC2)cc1 (stereo not drawn) [Venlafaxine]	1.33	0.98	0.957	0.984	1.08	0.997	0.999	0.997	1
C[N+]1(C)CCOC(O)(c2ccc(-c3ccc(C4(O)C[N+](C)(C)CCO4)cc3)cc2)C1 (stereo not drawn) [Hemicholinium bromide]	0.977	1	1.03	1.06	1.03	1	1.02	1.01	1
C#C[C@]1(O)CC[C@H]2[C@@H]3CCC4=CC(=O)CCC4=C3C=C[C@@]21CC [Gestrinone]	1.03	0.989	1.03	1.01	1.01	1.01	1.07	1.01	0.986
C=C1C[C@@H]2[C@H](CC[C@]3(C)C(=O)CC[C@@H]23)[C@@]2(C)C=CC(=O)C=C12 [Exemestane]	0.967	0.985	0.953	0.964	1	0.978	0.969	0.996	0.935
CN(C)C(=O)Oc1cccc([N+](C)(C)C)c1 [Neostigmine bromide]	1	1	0.994	1.01	0.916	1	0.997	1	1.01
